# Assay results: PubChem BioAssay (EPA / NIEHS)
# Results filed as inconclusive are left out. The source made the active and inactive calls. How the source made its calls, unless noted: active means hit-call score of the fitted dose curve at least 0.9, where 1 is the maximum; inactive means score below 0.9.
# What was measured:
# [1] = system: SRY-box transcription factor 2 (SOX2) Protein Expression, Deisenroth Lab, SOX2 (gene 6657); assay: CCTE_Deisenroth_DEVTOX-GLR_Pluri_SOX2: CCTE's DevTox GLR-Pluri Assay Evaluation of SRY-box transcription factor 2 (SOX2) Protein Expression, Deisenroth Lab (AID 2284428)
# Procedure, shortened: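 RUES2-GLR human pluripotent cells, two exposures 24 h apart over 48 h differentiation; 10-point series 1 nM - 200 uM. High-content imaging gives SOX2+ cells divided by cell count, reported as percent change versus 0.2% DMSO.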
# [2] = system: Brachyury (BRA) Protein Expression, Deisenroth Lab, TBXT (gene 6862); assay: CCTE_Deisenroth_DEVTOX-GLR_Pluri_BRA: CCTE's DevTox GLR-Pluri Assay Evaluation of Brachyury (BRA) Protein Expression, Deisenroth Lab (AID 2284429; active means hit-call score of the fitted dose curve at least 0.9, where 1 is the maximum)
# Procedure, shortened: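 An inducible fluorescent BRA reporter in RUES2-GLR cells tracks mesoderm differentiation. Compounds (10 concentrations, 1 nM - 200 uM) are dosed twice within a 48-h differentiation. The endpoint subtracts the 0.2% DMSO control from percent BRA+ cells.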
# [3] = CCTE_Deisenroth_DEVTOX-GLR_Pluri_CellCount: Viability Assessment in CCTE's DevTox GLR-Pluri Assay Evaluation of Total Cell Counts, Deisenroth Lab (AID 2284430)
# Procedure, shortened: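 RUES2-GLR human pluripotent cells, seeded 24 h, then differentiated 48 h with two chemical exposures 24 h apart; 10-point series 1 nM - 200 uM. Fixed, nuclear-stained, imaged (5 fields/well); nuclei count as % change vs 0.2% DMSO.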
# TTR (gene 7276) = assay: CCTE_GLTED_hTTR_0.125uM: CCTE's human Transthyretin (hTTR) Inhibition Assay, with 0.125uM TTR, Great Lakes Toxicology and Ecology Division (GLTED) Lab (AID 2284431);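 further: hits lower the fluorescence signal relative to DMSO baseline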
# Procedure, shortened: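 Cell-free displacement of ANSA probe from 0.125uM TTR after 2 h incubation with chemical. Fluorescence read at 380 nm excitation/475 nm emission; loss of signal relative to DMSO indicates T4-site displacement.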
compound,measurement,setting,value
CC1=C(/C=C/C(C)=C/C=C/C(C)=C/CO)C(C)(C)CCC1,AC50,[1],19.8 µM (active)
same,AC50,[2],26.8 µM (active)
same,AC50,[3],29.4 µM (active)
Cc1cccc(C)c1O,AC50,TTR (gene 7276),33.4 µM (active)
Cc1cc(NC(=O)C(=O)O)cc(C)c1Oc1ccc(O)c2c1CCC2,AC50,TTR (gene 7276),0.344 µM (active)
COc1cc(S(=O)(=O)O)c(C)cc1N=Nc1c(O)ccc2cc(S(=O)(=O)O)ccc12,AC50,TTR (gene 7276),30.8 µM (active)
O=c1[nH]cc(F)c(=O)[nH]1,AC50,[1],7.1 µM (active)
same,AC50,[2],7.54 µM (active)
same,AC50,[3],8.12 µM (active)
CC=Cc1ccc(O)c(OC)c1,AC50,TTR (gene 7276),13.6 µM (active)
Cc1ccc(C)c(O)c1C,AC50,TTR (gene 7276),21.9 µM (active)
Cc1c(C(=O)O)c(O)cc2c1C(=O)c1c(O)c([C@@H]3O[C@H](CO)[C@@H](O)[C@H](O)[C@H]3O)c(O)c(O)c1C2=O,AC50,TTR (gene 7276),10.1 µM (active)
Oc1ccc2ccccc2c1N=Nc1ccccc1,AC50,TTR (gene 7276),1.37 µM (active)
CC(=O)Oc1ccccc1C(=O)O,outcome,[1],inactive
same,outcome,[2],inactive
same,outcome,[3],inactive
COc1cccc2c1C(=O)c1c(O)c3c(c(O)c1C2=O)C[C@@](O)(C(=O)CO)C[C@@H]3O[C@H]1C[C@H](N)[C@H](O)[C@H](C)O1,AC50,[1],0.0073 µM (active)
same,AC50,[2],0.00927 µM (active)
same,AC50,[3],0.00758 µM (active)
C[C@]12C=CC(=O)C=C1CC[C@@H]1[C@@H]2C(=O)C[C@@]2(C)[C@H]1CC[C@]2(O)C(=O)CO,outcome,TTR (gene 7276),inactive
Cc1cccc(Nc2cc(Cl)nc(SCC(=O)O)n2)c1C,AC50,TTR (gene 7276),3.12 µM (active)
CCCc1cc(=O)[nH]c(=S)[nH]1,outcome,[1],inactive
same,outcome,[2],inactive
same,outcome,[3],inactive
COc1ccc2c(c1)c(CC(=O)O)c(C)n2C(=O)c1ccc(Cl)cc1,AC50,[1],6.52 µM (active)
same,AC50,[2],6.56 µM (active)
same,AC50,[3],4.99 µM (active)
same,AC50,TTR (gene 7276),1.93 µM (active)
C=CCc1ccc(O)c(OC)c1,AC50,TTR (gene 7276),26.1 µM (active)
CCCCC(CC)COC(=O)CC(C(=O)OCC(CC)CCCC)S(=O)(=O)O (stereo not given),AC50,TTR (gene 7276),1.62 µM (active)
